Compound in the assay: Nc1ncnc2c1ncn2[C@@H]1O[C@H](COP(=O)(O)OP(=O)(O)OP(=O)(O)O)[C@@H](O)[C@H]1O [adenosine 5'-triphosphate]
Put plainly: log2 fold change of tryptic peptide abundance, ligand vs vehicle (limited proteolysis) (log2 ratio); higher = more trypsin-susceptible (destabilized). Particulars: ligand concentration: 5 mM; sample: E. coli desalted lysate; replicate design: treated before aliquoting. As for the experimental part:
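HT-PELSA: desalted E. coli K-12 BW25113 lysate (with 12 mM MgCl2) incubated with 5 mM ATP (pH 7) or water for 30 min at 25 C, then a 4 min trypsin pulse at 22 C. Peptides were quantified by DIA-MS (4 replicates). Value is the peptide log2 fold change (treated/control); negative = stabilized. Scale: negative = ligand-stabilized region.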
UniProt P45955, sequence (P45955 whole entry): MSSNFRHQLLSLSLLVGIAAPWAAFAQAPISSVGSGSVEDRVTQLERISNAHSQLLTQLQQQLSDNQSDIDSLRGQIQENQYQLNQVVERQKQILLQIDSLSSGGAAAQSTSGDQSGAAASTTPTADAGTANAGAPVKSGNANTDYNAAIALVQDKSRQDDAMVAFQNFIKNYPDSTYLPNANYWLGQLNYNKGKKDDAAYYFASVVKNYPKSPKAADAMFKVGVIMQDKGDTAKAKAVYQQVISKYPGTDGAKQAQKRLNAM
UniProt P64610, sequence (P64610 whole entry): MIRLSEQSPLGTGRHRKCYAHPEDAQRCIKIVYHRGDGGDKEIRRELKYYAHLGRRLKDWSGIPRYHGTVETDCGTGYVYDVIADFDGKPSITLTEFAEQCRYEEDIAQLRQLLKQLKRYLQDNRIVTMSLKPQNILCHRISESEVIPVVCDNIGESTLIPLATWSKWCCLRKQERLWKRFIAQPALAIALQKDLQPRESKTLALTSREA
UniProt P13009, sequence (P13009 whole entry): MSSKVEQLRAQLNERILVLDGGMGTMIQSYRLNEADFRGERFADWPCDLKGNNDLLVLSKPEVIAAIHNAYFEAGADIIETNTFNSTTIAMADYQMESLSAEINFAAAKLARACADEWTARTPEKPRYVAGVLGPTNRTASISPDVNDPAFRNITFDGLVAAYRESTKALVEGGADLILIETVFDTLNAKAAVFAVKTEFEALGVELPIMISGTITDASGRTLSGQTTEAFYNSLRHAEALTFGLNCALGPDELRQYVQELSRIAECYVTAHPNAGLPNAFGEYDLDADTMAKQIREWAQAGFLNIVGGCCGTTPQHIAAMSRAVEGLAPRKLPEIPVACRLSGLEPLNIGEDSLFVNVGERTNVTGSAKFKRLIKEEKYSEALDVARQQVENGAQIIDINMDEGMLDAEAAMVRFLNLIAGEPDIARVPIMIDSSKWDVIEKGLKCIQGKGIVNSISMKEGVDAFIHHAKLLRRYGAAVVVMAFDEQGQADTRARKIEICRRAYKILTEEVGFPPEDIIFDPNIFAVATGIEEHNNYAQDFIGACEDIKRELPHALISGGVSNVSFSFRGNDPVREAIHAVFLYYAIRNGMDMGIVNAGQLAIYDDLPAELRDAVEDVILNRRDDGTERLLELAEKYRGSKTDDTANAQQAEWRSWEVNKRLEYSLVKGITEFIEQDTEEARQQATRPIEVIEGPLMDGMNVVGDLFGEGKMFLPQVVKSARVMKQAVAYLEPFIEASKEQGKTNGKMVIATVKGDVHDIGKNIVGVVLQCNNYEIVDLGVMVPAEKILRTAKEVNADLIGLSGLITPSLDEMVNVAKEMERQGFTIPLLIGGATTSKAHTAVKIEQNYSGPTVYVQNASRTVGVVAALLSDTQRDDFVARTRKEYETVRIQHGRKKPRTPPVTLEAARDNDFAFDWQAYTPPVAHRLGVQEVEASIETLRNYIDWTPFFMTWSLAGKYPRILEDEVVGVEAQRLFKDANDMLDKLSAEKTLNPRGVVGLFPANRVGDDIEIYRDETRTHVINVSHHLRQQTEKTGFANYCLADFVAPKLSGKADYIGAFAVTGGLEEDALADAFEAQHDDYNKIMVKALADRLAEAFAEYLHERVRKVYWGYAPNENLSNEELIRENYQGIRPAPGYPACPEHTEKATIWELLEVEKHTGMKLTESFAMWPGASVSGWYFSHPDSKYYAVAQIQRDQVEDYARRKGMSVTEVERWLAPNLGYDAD
UniProt P76256, sequence (P76256 whole entry): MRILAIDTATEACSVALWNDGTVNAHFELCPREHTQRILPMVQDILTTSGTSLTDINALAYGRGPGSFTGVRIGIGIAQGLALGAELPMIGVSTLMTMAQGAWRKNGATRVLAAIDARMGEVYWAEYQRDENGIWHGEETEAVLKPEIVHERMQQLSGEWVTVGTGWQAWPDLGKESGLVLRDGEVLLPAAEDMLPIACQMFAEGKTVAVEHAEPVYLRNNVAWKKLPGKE
UniProt P76550, sequence (P76550 whole entry): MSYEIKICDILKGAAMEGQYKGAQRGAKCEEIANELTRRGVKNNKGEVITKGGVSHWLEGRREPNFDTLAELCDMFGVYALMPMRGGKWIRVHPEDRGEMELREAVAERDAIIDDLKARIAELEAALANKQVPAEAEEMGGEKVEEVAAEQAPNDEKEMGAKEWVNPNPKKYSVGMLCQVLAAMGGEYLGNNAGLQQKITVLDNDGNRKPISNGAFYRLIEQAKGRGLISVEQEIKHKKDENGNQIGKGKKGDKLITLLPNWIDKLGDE
UniProt P77307, sequence (P77307 whole entry): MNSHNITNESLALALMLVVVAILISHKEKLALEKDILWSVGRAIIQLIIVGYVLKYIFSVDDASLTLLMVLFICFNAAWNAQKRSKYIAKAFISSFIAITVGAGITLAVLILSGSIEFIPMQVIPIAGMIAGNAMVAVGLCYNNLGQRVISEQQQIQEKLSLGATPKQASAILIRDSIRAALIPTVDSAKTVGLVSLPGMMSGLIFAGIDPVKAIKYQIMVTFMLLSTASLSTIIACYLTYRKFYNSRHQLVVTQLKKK
UniProt P56258, sequence (P56258 whole entry): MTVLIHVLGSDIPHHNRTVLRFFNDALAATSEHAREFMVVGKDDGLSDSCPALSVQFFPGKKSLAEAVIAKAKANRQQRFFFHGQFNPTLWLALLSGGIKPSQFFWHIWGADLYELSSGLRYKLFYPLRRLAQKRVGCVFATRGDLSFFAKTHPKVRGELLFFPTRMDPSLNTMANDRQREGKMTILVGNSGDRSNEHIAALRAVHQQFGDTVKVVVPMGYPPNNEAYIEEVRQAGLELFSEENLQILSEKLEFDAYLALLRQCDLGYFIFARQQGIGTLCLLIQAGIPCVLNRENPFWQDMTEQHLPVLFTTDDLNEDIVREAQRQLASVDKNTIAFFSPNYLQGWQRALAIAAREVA
UniProt P22525, sequence (P22525 whole entry): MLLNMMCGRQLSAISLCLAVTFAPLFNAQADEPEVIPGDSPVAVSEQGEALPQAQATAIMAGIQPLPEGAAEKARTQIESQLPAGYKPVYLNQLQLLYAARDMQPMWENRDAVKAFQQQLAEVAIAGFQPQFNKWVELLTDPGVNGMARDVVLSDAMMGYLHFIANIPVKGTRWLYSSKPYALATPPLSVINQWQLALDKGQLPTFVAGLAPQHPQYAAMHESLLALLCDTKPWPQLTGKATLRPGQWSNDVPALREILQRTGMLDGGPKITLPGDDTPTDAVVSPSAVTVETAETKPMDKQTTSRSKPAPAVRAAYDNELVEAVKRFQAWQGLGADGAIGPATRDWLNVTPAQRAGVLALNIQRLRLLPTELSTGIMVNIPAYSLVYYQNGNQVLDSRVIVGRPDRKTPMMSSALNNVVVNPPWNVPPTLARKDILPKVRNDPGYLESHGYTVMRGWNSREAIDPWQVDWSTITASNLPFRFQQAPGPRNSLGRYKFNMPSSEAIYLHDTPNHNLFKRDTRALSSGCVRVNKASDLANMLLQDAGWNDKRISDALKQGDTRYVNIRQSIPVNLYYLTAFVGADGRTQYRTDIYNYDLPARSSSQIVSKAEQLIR
UniProt P29013, sequence (P29013 whole entry): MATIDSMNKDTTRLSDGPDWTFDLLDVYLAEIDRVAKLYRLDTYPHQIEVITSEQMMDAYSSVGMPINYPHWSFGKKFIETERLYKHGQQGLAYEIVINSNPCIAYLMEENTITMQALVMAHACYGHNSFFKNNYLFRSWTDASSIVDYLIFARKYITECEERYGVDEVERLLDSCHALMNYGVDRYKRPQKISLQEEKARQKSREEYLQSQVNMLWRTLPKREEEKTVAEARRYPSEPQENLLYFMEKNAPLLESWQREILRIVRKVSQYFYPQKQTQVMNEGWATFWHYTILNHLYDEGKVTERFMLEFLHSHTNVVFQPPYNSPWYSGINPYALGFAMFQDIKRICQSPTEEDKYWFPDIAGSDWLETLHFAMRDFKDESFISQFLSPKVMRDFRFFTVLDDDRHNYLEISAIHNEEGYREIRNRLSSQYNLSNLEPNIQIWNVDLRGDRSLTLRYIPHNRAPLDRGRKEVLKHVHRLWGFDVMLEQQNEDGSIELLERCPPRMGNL
UniProt P06966, sequence (P06966 whole entry): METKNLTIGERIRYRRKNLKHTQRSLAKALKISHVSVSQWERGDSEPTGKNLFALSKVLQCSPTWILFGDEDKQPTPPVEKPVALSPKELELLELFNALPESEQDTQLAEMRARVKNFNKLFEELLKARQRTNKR
UniProt P76594, sequence (P76594 whole entry): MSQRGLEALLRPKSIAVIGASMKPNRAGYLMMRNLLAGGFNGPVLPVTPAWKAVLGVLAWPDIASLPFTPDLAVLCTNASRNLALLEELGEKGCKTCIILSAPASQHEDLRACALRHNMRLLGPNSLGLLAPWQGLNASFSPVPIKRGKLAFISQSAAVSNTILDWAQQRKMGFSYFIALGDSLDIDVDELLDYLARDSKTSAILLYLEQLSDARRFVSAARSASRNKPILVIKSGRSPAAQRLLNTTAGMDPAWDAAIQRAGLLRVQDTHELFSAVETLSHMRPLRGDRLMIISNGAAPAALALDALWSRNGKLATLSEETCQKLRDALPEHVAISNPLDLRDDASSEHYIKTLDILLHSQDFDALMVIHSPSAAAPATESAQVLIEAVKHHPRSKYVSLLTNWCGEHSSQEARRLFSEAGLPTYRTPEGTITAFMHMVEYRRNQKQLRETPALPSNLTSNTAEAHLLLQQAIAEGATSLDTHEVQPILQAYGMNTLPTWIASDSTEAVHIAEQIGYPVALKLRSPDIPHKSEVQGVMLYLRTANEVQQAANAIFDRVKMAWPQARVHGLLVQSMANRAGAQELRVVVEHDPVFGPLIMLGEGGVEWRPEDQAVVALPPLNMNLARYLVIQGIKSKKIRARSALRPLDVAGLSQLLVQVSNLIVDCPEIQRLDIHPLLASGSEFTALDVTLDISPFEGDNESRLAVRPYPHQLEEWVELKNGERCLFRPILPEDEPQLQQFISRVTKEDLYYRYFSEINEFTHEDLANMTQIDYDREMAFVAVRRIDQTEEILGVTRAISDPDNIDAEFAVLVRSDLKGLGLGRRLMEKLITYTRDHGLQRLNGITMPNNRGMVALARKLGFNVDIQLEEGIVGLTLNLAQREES
Consider “UniProt P08394 (peptide sequence: HCYPLPR, peptide start residue: 171)”, for which the log2 fold change amounted to 1.13.

As to “UniProt P06966 (peptide sequence: ISHVSVSQWER, peptide start residue: 32)”, the log2 fold change is -1.

Consider “UniProt P08839 (peptide sequence: TSHTSIMAR, peptide start residue: 187)”, for which the log2 fold change is 0.443.

In the case of “UniProt P77279 (peptide sequence: NIAELSGGEK, peptide start residue: 134)”, the log2 fold change is -0.683.

On to “UniProt P12282 (peptide sequence: QTLHSDATVGQPK, peptide start residue: 74)”, for which the log2 fold change is -1.54.

With “UniProt P56258 (peptide sequence: VGCVFATR, peptide start residue: 136)”, the log2 fold change is -0.934.

As to “UniProt P36547 (peptide sequence: TANLHHLYHEPLPENLK, peptide start residue: 6)”, the log2 fold change was -0.813.

As for “UniProt P76256 (peptide sequence: DENGIWHGEETEAVLKPEIVHER, peptide start residue: 130)”, the log2 fold change is -0.588.

For the target “UniProt Q47129 (peptide sequence: LDADLPMVQLSHR, peptide start residue: 141)”, the log2 fold change is -1.3.

As to “UniProt P27859 (peptide sequence: ELLPLIPAEK, peptide start residue: 188)”, the log2 fold change was -0.738.

For “UniProt P00968 (peptide sequence: AQLGSNSTMKKHGR, peptide start residue: 931)”, the log2 fold change was 0.849.

Take “UniProt P04693 (peptide sequence: HAIAPLLFGADHPVLKQQR, peptide start residue: 77)”: the log2 fold change is 0.961.

On to “UniProt P45955 (peptide sequence: AVYQQVISKYPGTDGAK, peptide start residue: 238)”, for which the log2 fold change was determined as 0.687.

Take “UniProt P77148 (peptide sequence: ILLGEYFR, peptide start residue: 100)”: the log2 fold change is -0.452.

For “UniProt P39383 (peptide sequence: MLESHLR, peptide start residue: 221)”, the log2 fold change was -0.592.

As to “UniProt P22525 (peptide sequence: AGVLALNIQR, peptide start residue: 356)”, the log2 fold change is -0.343.

On to “UniProt P37339 (peptide sequence: AFCDQNGIR, peptide start residue: 75)”, for which the log2 fold change worked out at 0.681.

As for “UniProt P16525 (peptide sequence: TTFEHIVTVESELPTAAR, peptide start residue: 122)”, the log2 fold change was found to be 0.318.

Regarding “UniProt P64610 (peptide sequence: IVTMSLKPQNILCHR, peptide start residue: 126)”, the log2 fold change is -0.974.

Take “UniProt P30855 (peptide sequence: YSQTSAGR, peptide start residue: 888)”: the log2 fold change turned out to be 0.38.

In the case of “UniProt P29013 (peptide sequence: SREEYLQSQVNMLWR, peptide start residue: 204)”, the log2 fold change is -0.636.

On to “UniProt P10423 (peptide sequence: KSWHNVTGSTVIAAHEGK, peptide start residue: 90)”, for which the log2 fold change is -0.451.

“UniProt P25888 (peptide sequence: DLMASAQTGTGK, peptide start residue: 40)”: the log2 fold change was -1.66.

As to “UniProt Q46851 (peptide sequence: YLNGIPQDSR, peptide start residue: 234)”, the log2 fold change was -0.438.

Consider “UniProt Q46861 (peptide sequence: EALPGWSGVDSTRLDTPGK, peptide start residue: 229)”, for which the log2 fold change worked out at 0.959.

With “UniProt P0A7Y8 (peptide sequence: KGVADLDNR, peptide start residue: 91)”, the log2 fold change came to 0.915.

For “UniProt P76594 (peptide sequence: SEVQGVMLYLR, peptide start residue: 533)”, the log2 fold change was -2.33.

For “UniProt P76222 (peptide sequence: LLAVADWR, peptide start residue: 97)”, the log2 fold change was -0.698.

As to “UniProt P76340 (peptide sequence: ILLIEDNQR, peptide start residue: 3)”, the log2 fold change was -0.349.

For “UniProt P37766 (peptide sequence: AIAPDIAFIR, peptide start residue: 178)”, the log2 fold change was -0.633.

Turning to “UniProt P77307 (peptide sequence: HQLVVTQLK, peptide start residue: 249)”, the log2 fold change was -0.533.

For “UniProt P05719 (peptide sequence: FDTTDLVFVPK, peptide start residue: 54)”, the log2 fold change is -0.655.

For the target “UniProt P09029 (peptide sequence: DVFPIIADR, peptide start residue: 72)”, the log2 fold change was -2.73.

Turning to “UniProt P37902 (peptide sequence: ALFKEPNDKALN, peptide start residue: 291)”, the log2 fold change amounted to 1.12.

With “UniProt P24232 (peptide sequence: MFTHNPELKEIFNMSNQR, peptide start residue: 32)”, the log2 fold change was -1.5.

As to “UniProt P15043 (peptide sequence: FGKPFMALIR, peptide start residue: 591)”, the log2 fold change came to 0.672.

“UniProt P77611 (peptide sequence: LFSAFRK, peptide start residue: 4)”: the log2 fold change stood at 0.344.

As to “UniProt P13009 (peptide sequence: DQVEDYAR, peptide start residue: 1198)”, the log2 fold change is -1.27.

With “UniProt P77374 (peptide sequence: INHPDRLNYPMKR, peptide start residue: 106)”, the log2 fold change was -0.781.

In the case of “UniProt P76550 (peptide sequence: PISNGAFYR, peptide start residue: 210)”, the log2 fold change is -0.83.

These data come from the supplement of paper PMC12819154, “High-throughput peptide-centric local stability assay extends protein–ligand identification to membrane proteins, tissues and bacteria” (Nature Structural & Molecular Biology, 2025).
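Further: lysate desalted by size exclusion to strip endogenous ATP, peptide intensities built from DIA-NN precursor signals, and peptides missing any value discarded before comparison.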
